According to PubChem BioAssay (Tox21):
Records with an inconclusive call do not appear. Entries that show only a call come without a potency. Values without a mark were called inactive. Calls of active or inactive are those of the source. The call rests on the fitted dose curve; in most records, active means well fitted cell-killing curve with a large enough effect in the repeat runs; inconclusive means weak or mixed curves, or effect the other way; inactive means no such curve, though single readings can be large or run the other way.

Test: qHTS assay to identify small molecule antagonists of the progesterone receptor (PR) signaling pathway - cell viability counter screen (AID 1346798); further: nearly all actives have a fitted effect of over 50% in size
Settings: PR-UAS-bla HEK293T viability, CellTiter-Glo luminescence, 16 h; series mostly up to 92.4 µM
Description: National Center for Advancing Translational Sciences [NCATS]
NIH Chemical Genomics Center [NCGC]
U.S. Environmental Protection Agency [EPA]
National Institutes of Environmental Health Sciences [NIEHS]
National Toxicology Program [NTP]
U.S. Food and Drug Administration [FDA]
Progesterone receptor (PR), a nuclear hormone receptor, plays an important role in development, metabolic homeostasis and reproduction. It is activated by the steroid hormone progesterone. Endocrine disrupting chemicals (EDCs) and their interactions with steroid hormone receptors like PR causes disruption of normal endocrine function. To identify the compounds that inhibit PR signaling, a PR-UAS-bla GripTite cell line i.e. PR-UAS-bla HEK293T (Invitrogen, Carlsbad, CA, USA) containing a beta-lactamase reporter gene under the control of an UAS response element was used to screen Tox21 10K compound library. The cytotoxicity of the Tox21 compound library against the PR-bla cell line was tested in parallel by measuring the cell viability using CellTiter-Glo assay in the same wells.
Tox21 Assay Protocol Summary:
PR-UAS-bla HEK293T cells were dispensed at 3,000 cells/4 uL of assay medium containing 2% charcoal stripped FBS per well into black wall/clear-bottom 1536-well plates using a Multidrop Combi (ThermoFisher Scientific, Waltham, MA) dispenser. After the assay plates were incubated at a 37C and 5% CO2 for 4 hr, 23 nL of compounds dissolved in DMSO, positive controls or DMSO only was transferred to the assay plate by a Pintool station (Kalypsys, San Diego, CA), followed by addition of 1 uL of R5020 in assay medium using a Flying Reagent Dispenser (FRD, Aurora Discovery, San Diego, CA). The plates were incubated at 37C and 5% CO2 for 16 hr. Then 1 uL of LiveBLAzer B/G FRET substrate was added using a Flying Reagent Dispenser, the plates were incubated at room temperature for 2 hours, and fluorescence intensity was measured by an Envision plate reader (PerkinElmer, Shelton, CT). For cell viability readout that measures cytotoxicity, 4 uL/well of CellTiter-Glo reagent was added into the assay plates using a FRD. After 30 min incubation at room temperature, the luminescence intensity in the plates was measured using a ViewLux (PerkinElmer) plate reader.
Potency means the concentration at half of the fitted maximal effect.

Row | Structure (SMILES) | Potency | activity change, negative = cytotoxicity
1 | NCCCOCCOCCOCCCN | 9.69 µM (active) | –
2 | C[Si](C)O[Si](C)(C)O[Si](C)(C)O[Si](C)C | inactive | –
3 | CC(=O)O[C@@H]1C(=O)O[C@@H]2[C@H]1OC(=O)[C@@H]2OC(C)=O | inactive | –
4 | NC1CCN(c2nc3c(cc2F)c(=O)c(C(=O)O)cn3-c2ccc(F)cc2F)C1 (stereo not given) | inactive | –
5 | CCCC(=O)OCC | inactive | –
6 | CCCCCCCCN(C)C | inactive | –
7 | Cc1ncsc1CCO | inactive | –
8 | O=C(Cl)c1c(Cl)cccc1Cl | inactive | –
9 | Nc1nc(N)c(-c2ccccc2)s1 | inactive | –
10 | CC1CCc2cc(F)cc3c(=O)c(C(=O)O)cn1c23 (stereo not given) | inactive | –
11 | ClC(Cl)(Cl)c1ccc(C(Cl)(Cl)Cl)cc1 | inactive | –
12 | O=C(CCN1CCN2CCCC2C1)N1c2ccccc2Sc2ccc(Cl)cc21 (stereo not given) | – | -27.7% [at 18.9 µM]
13 | N#Cc1c(F)cccc1F | inactive | –
14 | CCCc1ccccc1 | inactive | –
15 | CCN1CCC[C@H]1CNC(=O)c1c(OC)ccc(Br)c1OC | inactive | –
16 | CC(=O)CC(=O)c1ccccc1 | inactive | –
17 | O=C(O)[C@@H]1[C@H]2C[C@H]3c4[nH]c5ccccc5c4CCN3C[C@@H]2CC[C@@H]1O | inactive | –
18 | CCN(CC)CCNC(C(=O)OCCC(C)C)c1ccccc1 (stereo not given) | inactive | –
19 | C1=Cc2ccccc2C1 | inactive | –
20 | Nc1cnn([C@@H]2O[C@H](CO)[C@@H](O)[C@H]2O)c(=O)n1 | inactive | –

Row | Structure (SMILES) | Potency | activity change, negative = cytotoxicity
21 | CC(CN)CCCN (stereo not given) | inactive | –
22 | Cc1ccc(C(=O)C(C)CN2CCCCC2)cc1 (stereo not given) | inactive | –
23 | CCN(CC)C(C)CN1c2ccccc2Sc2ccccc21 (stereo not given) | inactive | –
24 | CCCCCC/C=C/C=O | inactive | –
25 | CC(=O)N(CC(=O)N(C)C)c1ccccc1 | inactive | –
26 | CCCCCCCCCC=O | inactive | –
27 | N#CCc1cccc(C(F)(F)F)c1 | inactive | –
28 | O=[N+]([O-])c1cccc(Cl)c1Cl | inactive | –
29 | Cc1c(Cn2ccnc2)c2ccccc2n1CCC(=O)O | inactive | –
30 | CCCCCCCCCCCCCCC1CO1 (stereo not given) | inactive | –
31 | C=CCCCCCC | inactive | –
32 | CC1=CCC(C(C)C)C=C1 (stereo not given) | inactive | –
33 | C1CCC2OC2C1 (stereo not given) | inactive | –
34 | COC(=O)C(C)=O | inactive | –
35 | SC1CCCC1 | inactive | –
36 | CC(C)c1ccccc1C(C)C | inactive | –
37 | CC(C)(C)c1cc(CCC(=O)OCC(COC(=O)CCc2cc(C(C)(C)C)c(O)c(C(C)(C)C)c2)(COC(=O)CCc2cc(C(C)(C)C)c(O)c(C(C)(C)C)c2)COC(=O)CCc2cc(C(C)(C)C)c(O)c(C(C)(C)C)c2)cc(C(C)(C)C)c1O | inactive | –
38 | O=C(c1ccccc1)c1ccc2n1CCC2C(=O)O (stereo not given) | inactive | –
39 | COc1ccc(C(C)=O)cc1 | inactive | –
40 | O=CNc1ccccc1 | inactive | –
